Measured values published in PubChem BioAssay (NCATS).
Results filed as inconclusive are left out. The source made the active and inactive calls. The call rests on the fitted dose curve; in most records, active means well fitted curve in the direction sought with a large enough effect; inconclusive means small, poorly fitted or top-dose-only effect, or another doubt; inactive means no such curve, though single readings can be large; an effect the other way counts as inactive or inconclusive.

Assays:
[1] = qHTS assay for measurement of the activity of small molecule inhibitors on Zika virus induced Caspase-3 activity in human iPSC derived neural progenitor cells (hNPCs) (AID 1224857); conditions: hNPCs ZIKV-induced caspase-3/7, Caspase-Glo luminescence, 6 h; series mostly up to 45.7 µM; further: nearly all actives have a fitted effect of over 65% in size
Summary of the method: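 Quantitative HTS format: human iPSC neural progenitors, 1 h compound pretreatment, ZIKV 2 FFU/cell for 6 h at 37 C. Percent inhibition derived from luminescent caspase-3/7 signal between uninfected and infected controls.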

[2] = qHTS assay for measurement of the activity of small molecule inhibitors on Zika virus induced Caspase-3 activity in human astrocytoma cells (AID 1224859); conditions: SNB-19 ZIKV-induced caspase-3/7, luminescence, 6 h; series mostly up to 45.7 µM
Summary of the method: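 Readout is luminescence from Caspase-Glo 3/7 added after a 6 h ZIKV infection (2 FFU/cell) of compound-pretreated (1 h) SNB-19 cells; data expressed as % inhibition versus uninfected and infected wells.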

[3] = qHTS assay to identify small molecule inhibitors of chordoma cells - UCH-1 (AID 1259355); conditions: UCH-1 chordoma viability, CellTiter-Glo, 48 h, combination, with auranofin plus four topoisomerase inhibitors; series mostly up to 46.1 µM; further: nearly all actives have a fitted effect of over 55% in size
Summary of the method: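 Cells (800/well) were seeded and left overnight at 37 C, 5% CO2, then treated with drugs at 15 concentrations plus a combination mix of auranofin, camptothecin, doxorubicin, rubitecan and topotecan. Viability after 48hr was read by CellTiter-Glo luminescence.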

[4] = qHTS assay to identify small molecule inhibitors of chordoma cells - UCH-2 (AID 1259356); conditions: UCH-2 chordoma viability, CellTiter-Glo ATP luminescence, 48 h; series mostly up to 46.1 µM
[5] = P-glycoprotein substrates identified in KB-8-5-11 adenocarcinoma cell line, qHTS therapeutic library screen (AID 1346987); conditions: KB-8-5-11 (P-gp overexpressing) viability, CellTiter-Glo, 72 h; series mostly up to 44.5 µM; further: nearly all actives have a fitted effect of over 65% in size
Summary of the method: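 Steps: plate 500 KB-8-5-11 cells/well in DMEM + 10% FCS (colchicine removed); pin compounds in dose-response; incubate 72 h, 37 degree C, 5% CO2; add CellTiter-Glo, 5 min; read luminescence.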

Measured: Potency

CCOC(=O)C1=C(C)NC(C)=C(C(=O)OC)C1c1cccc(Cl)c1Cl (stereo not drawn)
inactive: all assays above

NC(=O)c1ncn([C@@H]2O[C@H](CO)[C@@H](O)[C@H]2O)c1O
inactive: all assays above

COc1cc(C(=O)OCCCN2CCCN(CCCOC(=O)c3cc(OC)c(OC)c(OC)c3)CC2)cc(OC)c1OC
inactive: [1] | [2] | [4]

CNC1(C)C2CCC(C2)C1(C)C (stereo not drawn)
inactive: all assays above

COC(=O)[C@H]1[C@H]2C[C@@H]3c4[nH]c5cc(OC)ccc5c4CCN3C[C@H]2C[C@@H](OC(=O)c2cc(OC)c(OC)c(OC)c2)[C@@H]1OC
inactive: all assays above

NC(N)=NC(=O)Cc1c(Cl)cccc1Cl
inactive: [1] | [3] | [4]

Cc1ccc(=O)n(-c2ccccc2)c1
inactive: all assays above

CC(=O)OCC1=C(C(=O)O)N2C(=O)[C@@H](NC(=O)Cc3cccs3)[C@H]2SC1
inactive: all assays above

C[C@]12C=CC(=O)C=C1CC[C@H]1[C@@H]3C[C@@H](O)[C@](O)(C(=O)CO)[C@@]3(C)C[C@H](O)[C@@]12F
not listed: [3]
inactive: all other assays above

CN(C)C(=O)Oc1cccc([N+](C)(C)C)c1
inactive: all assays above

CN1CCN(CC(=O)N2c3ccccc3C(=O)Nc3cccnc32)CC1
inactive: [1] | [3] | [4]
